# Assay results: PubChem BioAssay (NCI)
# Compounds without any hit were thinned out: in the full panel of roughly 79,000, 15% have a hit. Unmarked numbers belong to inactive results. Calls of active or inactive are those of the source. Cut-off read from the data, not from the text of the source: active = growth inhibition above about 70%; inactive = the rest.
# Columns and labels:
# [1] = NCI Yeast Anticancer Drug Screen. Data for the rad52 strain (AID 147);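 note: 0% = growth of vehicle-treated control cultures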; conditions: S. cerevisiae rad52 mutant growth inhibition, active compounds read high
# Outline: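 Growth of repair-deficient yeast cells was compared between compound-treated and vehicle-treated cultures to give percent inhibition.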
# [2] = NCI Yeast Anticancer Drug Screen. Data for the wt1 strain (AID 149);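 note: 0% = growth of vehicle-treated wt1 cultures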; conditions: S. cerevisiae wt1 strain (SPY 50644) growth inhibition, active compounds read high
# Outline: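 Yeast wt1 strain exposed to compounds; growth inhibition measured relative to vehicle-treated controls.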
# [3] = NCI Yeast Anticancer Drug Screen. Data for the rad50EPP+ strain (AID 151);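 note: 0% = growth of vehicle-treated control cultures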; conditions: S. cerevisiae rad50 mutant strain, active compounds read high
# Outline: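 Measured: growth inhibition of rad50EPP+ yeast. Reference: vehicle-treated controls. Screen uses strains with defined genetic alterations in DNA damage repair or cell cycle control.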
# [4] = NCI Yeast Anticancer Drug Screen. Data for the mgt1 strain (AID 153); conditions: S. cerevisiae mgt1 mutant growth inhibition, active compounds read high
# Outline: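 Compounds were applied to mgt1 mutant yeast, and growth was then compared against vehicle-treated control cultures to give percent inhibition.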
# [5] = NCI Yeast Anticancer Drug Screen. Data for the rad50 strain (AID 155);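 note: 0% = growth of vehicle-only cultures of the same strain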; conditions: S. cerevisiae rad50 strain growth inhibition, active compounds read high
# Outline: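 Yeast carrying a defined DNA repair defect were exposed to test compounds, and growth was compared with vehicle-treated controls to give percent inhibition.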
# [6] = NCI Yeast Anticancer Drug Screen. Data for the mec2-1 strain (AID 157); conditions: S. cerevisiae mec2-1 strain, active compounds read high
# Outline: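 Compounds were applied to mec2-1 yeast cells. Their growth was then compared with that of vehicle-treated cultures to give growth inhibition.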
# [7] = NCI Yeast Anticancer Drug Screen. Data for the rad14 strain (AID 159);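 note: 0% = growth of vehicle-treated control cultures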; conditions: S. cerevisiae rad14 strain growth inhibition, active compounds read high
# Outline: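 Yeast cells carrying a defined DNA-repair defect were exposed to compounds, and growth inhibition was calculated relative to vehicle-treated control cultures.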
# [8] = NCI Yeast Anticancer Drug Screen. Data for the sgs1 mgt1 strain (AID 161);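 note: 0% = growth of cultures given vehicle only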; conditions: S. cerevisiae sgs1 mgt1 strain, active compounds read high
# Outline: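 Growth of a repair-deficient yeast mutant was monitored after compound treatment and expressed as inhibition relative to vehicle-treated cultures.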
# [9] = NCI Yeast Anticancer Drug Screen. Data for the CLN2oe strain (AID 163);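 note: 0% = growth of vehicle-only control cultures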; conditions: S. cerevisiae CLN2oe strain, active compounds read high
# Outline: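 Cells of an engineered yeast line with disturbed cell-cycle regulation are treated with compound. Inhibition of growth is then calculated relative to the vehicle-treated reference.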
# [10] = NCI Yeast Anticancer Drug Screen. Data for the cln2 rad14 strain (AID 165);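 note: 0% = growth equal to vehicle treated cultures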; conditions: S. cerevisiae cln2 rad14 strain, active compounds read high
# Outline: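 Strain: cln2 rad14 yeast, altered in cell cycle control and DNA damage repair. Read-out: growth inhibition vs vehicle.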
# [11] = NCI Yeast Anticancer Drug Screen. Data for the bub3 strain (AID 167); conditions: S. cerevisiae bub3 mutant strain, active compounds read high
# Outline: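 Compounds were applied to a genetically altered yeast strain carrying a cell-cycle control defect. Growth inhibition was scored against vehicle-treated controls.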
# [12] = NCI Yeast Anticancer Drug Screen. Data for the wt2 strain (AID 169);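 note: 0% = growth of vehicle-treated yeast cultures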; conditions: S. cerevisiae wt2 strain growth inhibition, active compounds read high
# Outline: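 Growth of compound-treated yeast is measured and expressed as inhibition relative to vehicle-only controls.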
# [13] = NCI Yeast Anticancer Drug Screen. Data for the mlh1 strain (AID 171);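 note: 0% = growth of vehicle-treated control cultures of the same strain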; conditions: S. cerevisiae mlh1 strain growth inhibition, active compounds read high
# Outline: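 Test agents were incubated with yeast bearing a defined DNA damage repair or cell cycle control alteration; values are growth inhibition normalised to vehicle-treated cultures.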
# [14] = NCI Yeast Anticancer Drug Screen. Data for the sgs1 strain (AID 173);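 note: 0% = growth of vehicle-only control cultures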; conditions: S. cerevisiae sgs1 mutant, active compounds read high
# Outline: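 Strain with an altered DNA repair or cell cycle pathway exposed to compound. Growth then measured. Value = inhibition versus vehicle control.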
# [15] = NCI Yeast Anticancer Drug Screen. Data for the mlh1 rad18 strain (AID 175); conditions: S. cerevisiae mlh1 rad18 strain growth inhibition, active compounds read high
# Outline: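 A repair-deficient yeast strain is exposed to test compound, and growth is scored relative to vehicle-treated controls.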
# [16] = NCI Yeast Anticancer Drug Screen. Data for the rad18 strain (AID 177); conditions: S. cerevisiae rad18 mutant growth inhibition, active compounds read high
# Outline: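 DNA-repair-defective yeast; compound treatment; growth inhibition scored against vehicle.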
# [17] = at 5.0 µM (retest, dose inferred, filed as 0.5)
# [18] = at 50.0 µM (retest, dose inferred, filed as 5.0)
smiles,measurement,setting,value
CCCCCCCCCCCNC=O,growth inhibition,[1]; at 1.2 µM,-33%
same,growth inhibition,[1]; at 3.7 µM,-30%
same,growth inhibition,[1]; at 11.0 µM,-39%
same,growth inhibition,[1]; at 33.0 µM,34%
same,growth inhibition,[1]; at 100.0 µM,98% (active)
same,growth inhibition,[2]; at 1.2 µM,-18%
same,growth inhibition,[2]; at 3.7 µM,-10%
same,growth inhibition,[2]; at 11.0 µM,-9%
same,growth inhibition,[2]; at 33.0 µM,1%
same,growth inhibition,[2]; at 100.0 µM,98% (active)
same,growth inhibition,[3]; at 1.2 µM,-14%
same,growth inhibition,[3]; at 3.7 µM,-11%
same,growth inhibition,[3]; at 11.0 µM,0%
same,growth inhibition,[3]; at 33.0 µM,15%
same,growth inhibition,[3]; at 100.0 µM,97% (active)
same,growth inhibition,[4]; at 1.2 µM,-30%
same,growth inhibition,[4]; at 3.7 µM,-19%
same,growth inhibition,[4]; at 11.0 µM,-18%
same,growth inhibition,[4]; at 33.0 µM,72% (active)
same,growth inhibition,[4]; at 100.0 µM,98% (active)
same,growth inhibition,[5]; at 1.2 µM,-16%
same,growth inhibition,[5]; at 3.7 µM,-19%
same,growth inhibition,[5]; [17],1%
same,growth inhibition,[5]; at 11.0 µM,-41%
same,growth inhibition,[5]; at 33.0 µM,29%
same,growth inhibition,[5]; [18],96% (active)
same,growth inhibition,[5]; at 50.0 µM,89.9% (active)
same,growth inhibition,[5]; at 100.0 µM,98% (active)
same,growth inhibition,[6]; at 1.2 µM,-22%
same,growth inhibition,[6]; at 3.7 µM,-21%
same,growth inhibition,[6]; [17],7%
same,growth inhibition,[6]; at 11.0 µM,-20%
same,growth inhibition,[6]; at 33.0 µM,21%
same,growth inhibition,[6]; [18],96% (active)
same,growth inhibition,[6]; at 50.0 µM,91.3% (active)
same,growth inhibition,[6]; at 100.0 µM,98% (active)
same,growth inhibition,[7]; at 1.2 µM,-7%
same,growth inhibition,[7]; at 3.7 µM,-17%
same,growth inhibition,[7]; at 11.0 µM,-4%
same,growth inhibition,[7]; at 33.0 µM,30%
same,growth inhibition,[7]; at 100.0 µM,98% (active)
same,growth inhibition,[8]; [17],9%
same,growth inhibition,[8]; [18],93% (active)
same,growth inhibition,[8]; at 50.0 µM,92.5% (active)
same,growth inhibition,[9]; at 1.2 µM,-15%
same,growth inhibition,[9]; at 3.7 µM,-14%
same,growth inhibition,[9]; at 11.0 µM,-27%
same,growth inhibition,[9]; at 33.0 µM,-20%
same,growth inhibition,[9]; at 100.0 µM,98% (active)
same,growth inhibition,[10]; [17],42%
same,growth inhibition,[10]; [18],94% (active)
same,growth inhibition,[10]; at 50.0 µM,88% (active)
same,growth inhibition,[11]; at 1.2 µM,-21%
same,growth inhibition,[11]; at 3.7 µM,-14%
same,growth inhibition,[11]; [17],22%
same,growth inhibition,[11]; at 11.0 µM,-12%
same,growth inhibition,[11]; at 33.0 µM,21%
same,growth inhibition,[11]; [18],97% (active)
same,growth inhibition,[11]; at 50.0 µM,89.4% (active)
same,growth inhibition,[11]; at 100.0 µM,98% (active)
same,growth inhibition,[12]; at 1.2 µM,-45%
same,growth inhibition,[12]; at 3.7 µM,-39%
same,growth inhibition,[12]; at 11.0 µM,-33%
same,growth inhibition,[12]; at 33.0 µM,-5%
same,growth inhibition,[12]; at 100.0 µM,98% (active)
same,growth inhibition,[13]; at 1.2 µM,-17%
same,growth inhibition,[13]; at 3.7 µM,-19%
same,growth inhibition,[13]; at 11.0 µM,-11%
same,growth inhibition,[13]; at 33.0 µM,69%
same,growth inhibition,[13]; at 100.0 µM,98% (active)
same,growth inhibition,[14]; at 1.2 µM,-14%
same,growth inhibition,[14]; at 3.7 µM,-17%
same,growth inhibition,[14]; at 11.0 µM,-19%
same,growth inhibition,[14]; at 33.0 µM,3%
same,growth inhibition,[14]; at 100.0 µM,99% (active)
same,growth inhibition,[15]; [17],-14%
same,growth inhibition,[15]; [18],97% (active)
same,growth inhibition,[15]; at 50.0 µM,88.6% (active)
same,growth inhibition,[16]; at 1.2 µM,-22%
same,growth inhibition,[16]; at 3.7 µM,-22%
same,growth inhibition,[16]; at 11.0 µM,-15%
same,growth inhibition,[16]; at 33.0 µM,54%
same,growth inhibition,[16]; at 100.0 µM,98% (active)
